Records with an inconclusive call do not appear. Activity calls are given as the source filed them. Calls follow the shape of the dose curve; as a rule, active = well fitted curve in the direction sought with a large enough effect in the repeat runs; inconclusive = weak or mixed curves; inactive = no such curve, though single readings can be large; an effect the other way counts as inactive or inconclusive.
Key:
[1] = A CellTox Green Cytotoxicity Assay to monitor cytotoxicity in HepG2 cells - 16 hour (AID 1224876); also: nearly all actives have a fitted effect of over 45% in size; also: potency is read from the fitted curve at half-maximal effect
Method in brief: (§1)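 HepG2, 600 cells/well premixed w/ CellTox Green; 5 h settle, 37 C/5% CO2; pintool cpd add (DMSO); 37 C, 40 h; fluorescence read at 0, 8, 16, 24, 32, 40 h.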

[2] = qHTS RealTime-Glo MT Cell Viability Assay in HepG2 cells - 32 hour (AID 1224877); also: nearly all actives have a fitted effect of over 55% in size
Method in brief: (§2)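 qHTS, HepG2, 600 cells/well, RealTime-Glo (NanoLuc + prosubstrate) added with cells; 5 h preincubation; DMSO compound addition; 37 C; luminescence at 0/8/16/24/32/40 h.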

[3] = A CellTox Green Cytotoxicity Assay to monitor cytotoxicity in HepG2 cells - 24 hour (AID 1224878); also: nearly all actives have a fitted effect of over 45% in size; also: potency is read from the fitted curve at half-maximal effect
Method in brief: as §1

[4] = A CellTox Green Cytotoxicity Assay to monitor cytotoxicity in HepG2 cells - 40 hour (AID 1224879); also: nearly all actives have a fitted effect of over 40% in size; also: potency is read from the fitted curve at half-maximal effect
Method in brief: as §1

[5] = qHTS RealTime-Glo MT Cell Viability Assay in HEK293 cells - 0 hour (AID 1224880); also: top concentration of the series differs between compounds; nearly all actives have a fitted effect of over 45% in size
Method in brief: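 Luminescence readout at each listed time point; HEK293, 600 cells/well, RealTime-Glo MT reagent added with cells; compounds pinned (23 nL in DMSO) after 5 h at 37 C; continuous culture at 37 C.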

[6] = A CellTox Green Cytotoxicity Assay to monitor cytotoxicity in HEK293 cells - 32 hour (AID 1224881); also: nearly all actives have a fitted effect of over 40% in size
Method in brief: (§3)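 Read-out: fluorescence of a cell-impermeant cyanine dye staining DNA of dead cells, proportional to cytotoxicity. HEK293, 600 cells/well with reagent, compound (23 nL DMSO) added after 5 h; reads at 0, 8, 16, 24, 32, 40 h.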

[7] = A CellTox Green Cytotoxicity Assay to monitor cytotoxicity in HepG2 cells - 32 hour (AID 1224883); also: nearly all actives have a fitted effect of over 50% in size; also: potency is read from the fitted curve at half-maximal effect
Method in brief: as §1

[8] = A CellTox Green Cytotoxicity Assay to monitor cytotoxicity in HEK293 cells - 8 hour (AID 1224884); also: nearly all actives have a fitted effect of over 35% in size; also: potency is read from the fitted curve at half-maximal effect
Method in brief: as §3

[9] = qHTS RealTime-Glo MT Cell Viability Assay in HepG2 cells - 16 hour (AID 1224885); also: nearly all actives have a fitted effect of over 50% in size
Method in brief: as §2

[10] = A CellTox Green Cytotoxicity Assay to monitor cytotoxicity in HepG2 cells - 0 hour (AID 1224882); also: nearly all actives have a fitted effect of over 35% in size
Method in brief: as §1

Measured: Potency

C[C@H](CCC(=O)NCC(=O)O)[C@H]1CC[C@H]2[C@@H]3[C@H](O)C[C@@H]4C[C@H](O)CC[C@]4(C)[C@H]3C[C@H](O)[C@]12C
inactive: [1] | [2] | [3] | [4] | [5] | [6] | [7] | [8] | [9]

CCCCCC(=O)OCC
inactive: [1] | [2] | [3] | [4] | [5] | [6] | [8] | [9]

CCCOC(=O)CCCCC(=O)OCCC
inactive: [1] | [2] | [3] | [4] | [5] | [6] | [7] | [8] | [9]

CC(C)C(=O)Nc1cccc(C(F)(F)F)c1
inactive: [1] | [2] | [3] | [4] | [5] | [6] | [7] | [8] | [9]

CCCCCCCCCCCCCCCC(=O)NCCO
active: [1] 8.49 µM | [3] 8.49 µM | [4] 8.49 µM | [7] 9.52 µM
inactive: [2] | [5] | [6] | [8] | [9]

Cc1ccccc1OCC1CO1 (configuration not stated)
inactive: [1] | [2] | [3] | [4] | [5] | [6] | [8] | [9]

CC(C)COC(=O)COc1ccc(Cl)cc1Cl
active: [8] 43.6 µM
inactive: [1] | [2] | [3] | [4] | [5] | [6] | [9]

O=C(O)/C=C/c1ccccc1
inactive: [2] | [3] | [4] | [5] | [6] | [10] | [7] | [8]

C=CCOCC(CO)(COCC=C)COCC=C
inactive: [1] | [2] | [3] | [4] | [6] | [10] | [8] | [9]

CCCCCCCCC(=O)OCC
inactive: [1] | [2] | [3] | [4] | [6] | [10] | [7] | [8] | [9]

c1ccc(CNc2ncnc3nc[nH]c23)cc1
inactive: [1] | [2] | [3] | [4] | [6] | [10] | [7] | [8] | [9]

CC(=O)OC[C@H]1O[C@@H](OC(C)=O)[C@H](OC(C)=O)[C@@H]1OC(C)=O
inactive: [2] | [3] | [4] | [5] | [6] | [10] | [7] | [8] | [9]

CCc1nccnc1C
inactive: [1] | [2] | [3] | [4] | [6] | [7] | [8] | [9]

CC(Cl)COP(=O)(OCC(C)Cl)OCC(C)Cl (configuration not stated)
inactive: [2] | [3] | [4] | [5] | [6] | [10] | [7] | [8] | [9]

CC(C)(c1ccc(Oc2ccc3c(c2)C(=O)OC3=O)cc1)c1ccc(Oc2ccc3c(c2)C(=O)OC3=O)cc1
inactive: [2] | [3] | [4] | [5] | [6] | [10] | [7] | [8]

COc1ccc(OC)c(NC(=O)CC(C)=O)c1
inactive: [2] | [3] | [4] | [5] | [6] | [10] | [7] | [8] | [9]

CC(C)CCO
inactive: [1] | [3] | [4] | [6] | [10] | [7] | [8]

CC(=O)/C=C/c1ccco1
inactive: [1] | [2] | [3] | [4] | [6] | [10] | [7] | [8] | [9]

CCOC(=O)CC(CC(=O)OCC)(OC(C)=O)C(=O)OCC
inactive: [2] | [3] | [4] | [5] | [6] | [10] | [7] | [8] | [9]

CNC(=O)NC
inactive: [1] | [2] | [3] | [4] | [6] | [7] | [8] | [9]

CCC1Nc2cc(Cl)c(S(N)(=O)=O)cc2S(=O)(=O)N1 (configuration not stated)
inactive: [1] | [2] | [3] | [4] | [6] | [10] | [7] | [8] | [9]

OCCCCCCCl
inactive: [2] | [3] | [4] | [5] | [6] | [10] | [7] | [8] | [9]

Nc1nc(=O)n([C@@H]2O[C@H](CO)[C@@H](O)[C@@H]2F)cc1I
inactive: [1] | [2] | [3] | [4] | [6] | [10] | [7] | [8] | [9]
